Assay [1] deals with Lysosomal acid glucosylceramidase (Homo sapiens) (UniProt P04062). The assay is described as follows: Glucocerebrosidase-p2 (AID 348; in the data active = potency below about 10 µM; note: potency is the fitted concentration of half-maximal effect). The note with it: purified GBA, blue fluorogenic substrate, 40 min. The method, boiled down:
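Normal human glucocerebrosidase (0.2 nM) with blue fluorogenic substrate (80 uM final) in citrate/phosphate pH 5.9 with 10mM sodium taurocholate, 0.01% tween-20; 40 min RT, NaOH/glycine stop; fluorescence Ex 365/Em 440; AC50 from a titration from 0.6 nM upwards.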

Assay [2] can be described thus: AP1 Signaling Pathway (AID 357). Note: % is set by controls: 0 for no effect and ±100 for the full control effect. The note with it: ME-180 AP-1-bla reporter, EGF-induced, beta-lactamase ratio, 5 h; at 7.69 µM (top of the series) unless noted. The method, boiled down: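 In this screen, ME-180 cells in Opti-MEM with 0.5% dialyzed FBS received EC50 EGF and compound titrations for 5 h. AP-1 reporter beta-lactamase was detected via CCF4 ratio, giving AC50 for positive and negative modulators.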

The nature of assay [3]: NFAT Signaling Pathway (AID 444).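 Note: carbachol stimulus at about its EC50 of 1 µM final; % is set by controls: 0 for no effect and ±100 for the full control effect.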 To be noted: Jurkat NFAT-bla M1, carbachol, beta-lactamase ratio, 5 h; at 7.69 µM (top of the series) unless noted. In short, it runs like this: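 Jurkat cells with NFAT-driven β-lactamase reporter and co-expressed M1 receptor, stimulated with carbachol (final 1 uM, ~EC50), compound titration, 5 h at 37 °C. CCF4 loaded 1 h at RT; 460/530 nm ratio gave %activity and AC50.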

A short description of assay [4]: Stat Signaling Pathway (AID 446).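 Note: ME-180 cervical cancer cells given 40 pM IL-6 alongside compound; SIE-controlled beta-lactamase reporter measured as 460/530 nm FRET emission ratio; % is set by controls: 0 for no effect and ±100 for the full control effect.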 The note with it: ME-180 (cervical carcinoma) SIE beta-lactamase reporter, IL-6 stimulated, 5 h; at 7.69 µM (top of the series) unless noted. In short, it runs like this: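 Compound effects on IL-6-induced STAT reporter activity were measured in ME-180 cells. After overnight culture, cells were co-treated with 40 pM IL-6 for 5 hrs before beta-lactamase substrate loading at room temperature.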

For assay [5], the target named is Glucocorticoid receptor (Homo sapiens) (UniProt P04150). Nature of the assay: GR-EFC Redistribution (AID 451; calls by dose curve; note: potency is the fitted concentration of half-maximal effect). To be noted: CHO-K1 GR-EFC translocation, beta-gal luminescence, 2 h. In short, it runs like this: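 CHO-K1 cells expressing nuclear EA and GR-ED fragments of b-gal; compounds titrated up to 46 uM final, 2 h at 37 C. GR nuclear translocation read as complemented b-gal luminescence after 1 h RT detection.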

Assay [6] has as its target Mitogen-activated protein kinase 10 (Mus musculus) (UniProt Q61831). Nature of the assay: JNK3 AlphaScreen Assay (AID 530).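 Note: kinase came from lysate of stimulated human HepG2 cells; signal reports phosphorylation of biotinylated GST-cJun 1-79 at Ser73 with 10 µM ATP; % is set by controls: 0 for no effect and ±100 for the full control effect.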 To be noted: JNK3 lysate, c-Jun phosphorylation; series mostly up to 57.1 µM. The method, boiled down:
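HepG2 lysate (IL-1b/TNFa pre-activated) + biotin-GST-cJun 1-79 + anti-pSer73 cJun; cpd titration, 15 min RT; ATP 10 uM start; Tris pH 7.6, MgCl2, DTT, vanadate; beads in EDTA buffer; AlphaScreen.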

Assay [7] deals with 3',5'-cyclic-AMP phosphodiesterase 4B (Homo sapiens) (UniProt Q07343). Nature of the assay: qHTS Assay for Inhibitors of PDE-IV (AID 607; active = well fitted activation curve with a large enough effect in the main read-out, with a control signal flat, not every such curve was filed as active; note: % of control where 0% means no effect). To be noted: HEK293 ACTOne CNG channel cells, membrane potential fluorescence; series mostly up to 22.9 µM. In short, it runs like this: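 ACTOne HEK293 cells carry a modified cAMP-gated CNG channel and express endogenous PDE4; plated 1000 cells/well, compounds up to 22.9 uM final. Membrane-potential dye fluorescence (ex 535/em 590) was read; parental cells received 10 uM forskolin + 100 uM RO 20-1724.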

For assay [8], the target named is Cytochrome P450 2D6 (Homo sapiens) (UniProt P10635). Nature of the assay: qHTS Assay for Inhibitors and Substrates of Cytochrome P450 2D6 (AID 891; active = well fitted curve in the direction sought with a large enough effect; an effect the other way counts as inactive or inconclusive; note: potency is the fitted concentration of half-maximal effect; nearly all actives have a fitted effect of over 60% in size). The note with it: recombinant CYP2D6, luciferin-ME EGE luminescence; series mostly up to 57.1 µM. The method, boiled down:
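Luminescent read-out of luciferin formed by 5 nM human CYP2D6 demethylating 30 uM Luciferin-ME EGE (Km level) over 60 min at room temperature after NADPH regeneration addition. Data normalized to full inhibition by 1.43 uM quinidine.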

Assay [9] is described as follows: qHTS Assay for Lipid Storage Modulators (AID 1519; calls by dose curve). The note with it: Drosophila S3 cells, BODIPY lipid droplet/cell ratio, laser cytometry, cells loaded with oleic acid; for activity change, negative = inhibition: at 57.5 µM (top of the series). In short, it runs like this: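 Cells seeded at 5,000 per well were treated with compounds over a concentration series and loaded with oleic acid (400 uM, as added). Lipid droplet fluorescence (488 nm excitation, 500-530 nm channel) was read by laser-scanning cytometry and normalized to 20 uM Triacsin C.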

Assay [10] is described as follows: Primary qHTS for small molecule stabilizers of the endoplasmic reticulum resident proteome: Secreted ER Calcium Modulated Protein (SERCaMP) assay (AID 1508630; active = well fitted curve in the direction sought with a large enough effect; an effect the other way counts as inactive or inconclusive; note: % is set by controls: 0 for no effect and ±100 for the full control effect). To be noted: SH-SY5Y GLuc-SERCaMP (Gaussia luciferase released on ER calcium loss) secretion, thapsigargin, luminescence; series mostly up to 38.4 µM. The method, boiled down: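 The SH-SY5Y reporter protocol was run at 3 concentrations up to 38.3 uM (primary) or 11 concentrations (follow-up): 16 h compound, 100 nM thapsigargin for 4 h, then extracellular luciferase luminescence.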

Assay [11] deals with Cytochrome P450 3A4 (Homo sapiens) (UniProt P08684). The assay is described as follows: qHTS Assay for Activators of Cytochrome P450 3A4 (AID 885; active = well fitted curve in the direction sought with a large enough effect; an effect the other way counts as inactive or inconclusive; note: nearly all actives have a fitted effect of over 65% in size; note: potency is the fitted concentration of half-maximal effect). To be noted: recombinant CYP3A4, Luciferin-PPXE luminescence, 60 min; series mostly up to 57.1 µM. The method, boiled down:
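CYP3A4 activity: Luciferin-PPXE O-dealkylation, 25uM substrate, 200mM KPO4, RT throughout. Read-out is luciferase luminescence; higher values reflect activation.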

The target of assay [12] is Cytochrome P450 1A2 (Homo sapiens) (UniProt P05177). Nature of the assay: p450-cyp1a2 (AID 410; calls by dose curve; note: potency is the fitted concentration of half-maximal effect). To be noted: recombinant CYP1A2, luciferin-ME demethylation, luminescence; series mostly up to 57 µM. In short, it runs like this: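 20nM CYP1A2, 100uM Luciferin-ME (=Km), 100mM KPO4; cpd 10 min RT; +NADPH regen, 60 min RT; stop/detect 20 min; luminescence. Normalized to furafylline 57 uM = full inhibition.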

The target in assay [13] is Cytochrome P450 3A4 (Homo sapiens) (UniProt P08684). Nature of the assay: qHTS Assay for Inhibitors and Substrates of Cytochrome P450 3A4 (AID 884; active = well fitted curve in the direction sought with a large enough effect; an effect the other way counts as inactive or inconclusive; note: % is set by controls: 0 for no effect and ±100 for the full control effect; nearly all actives have a fitted effect of over 50% in size). To be noted: recombinant CYP3A4, Luciferin-PPXE luminescence; series mostly up to 57.1 µM. In short, it runs like this:
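Luminescent readout of luciferin produced by CYP3A4 (20 nM) dealkylation of Luciferin-PPXE, 25 uM (its KM). NADPH-driven reaction ran 60 min at RT after 10 min compound preincubation; data scaled to 57 uM ketoconazole as 100% inhibition.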

Where [14] appears, read: measured here: cell count channel max response.
Where [15] appears, read: measured here: lipid channel max response.

The results in this text go back to PubChem BioAssay (NCATS).

Results filed as inconclusive are left out. Active and inactive are the calls of the source. Unless noted, calls come from the whole dose curve; as a rule, active = well fitted curve in either direction with a large enough effect (not every such curve was filed as active); inconclusive = small, poorly fitted or top-dose-only effect, or another doubt; inactive = flat fitted curve, though single readings scatter. Bounds are passed on as bounds.

Sequence of 3',5'-cyclic-AMP phosphodiesterase 4B (Homo sapiens) (Q07343 whole entry, looked up): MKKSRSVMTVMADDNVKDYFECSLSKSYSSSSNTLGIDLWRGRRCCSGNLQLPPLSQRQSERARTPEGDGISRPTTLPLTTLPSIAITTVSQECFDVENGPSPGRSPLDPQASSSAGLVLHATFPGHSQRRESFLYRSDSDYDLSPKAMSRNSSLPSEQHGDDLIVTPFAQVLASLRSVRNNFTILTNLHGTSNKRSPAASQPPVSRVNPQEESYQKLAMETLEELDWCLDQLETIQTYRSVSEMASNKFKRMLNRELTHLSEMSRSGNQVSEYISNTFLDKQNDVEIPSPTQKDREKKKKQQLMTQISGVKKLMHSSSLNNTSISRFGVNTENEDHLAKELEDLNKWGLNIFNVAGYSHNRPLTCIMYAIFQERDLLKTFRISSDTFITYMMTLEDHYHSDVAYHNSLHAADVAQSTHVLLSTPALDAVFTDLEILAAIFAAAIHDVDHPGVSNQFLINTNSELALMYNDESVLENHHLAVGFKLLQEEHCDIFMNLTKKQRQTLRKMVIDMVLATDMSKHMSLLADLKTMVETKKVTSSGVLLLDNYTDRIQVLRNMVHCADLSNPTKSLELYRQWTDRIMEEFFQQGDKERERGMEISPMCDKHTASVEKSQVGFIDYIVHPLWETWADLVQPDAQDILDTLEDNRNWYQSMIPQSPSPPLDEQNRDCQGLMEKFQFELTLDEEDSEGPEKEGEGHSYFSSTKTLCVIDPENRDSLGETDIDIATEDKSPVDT
Sequence of Glucocorticoid receptor (Homo sapiens) (P04150 whole entry, looked up, the tested form may be a part): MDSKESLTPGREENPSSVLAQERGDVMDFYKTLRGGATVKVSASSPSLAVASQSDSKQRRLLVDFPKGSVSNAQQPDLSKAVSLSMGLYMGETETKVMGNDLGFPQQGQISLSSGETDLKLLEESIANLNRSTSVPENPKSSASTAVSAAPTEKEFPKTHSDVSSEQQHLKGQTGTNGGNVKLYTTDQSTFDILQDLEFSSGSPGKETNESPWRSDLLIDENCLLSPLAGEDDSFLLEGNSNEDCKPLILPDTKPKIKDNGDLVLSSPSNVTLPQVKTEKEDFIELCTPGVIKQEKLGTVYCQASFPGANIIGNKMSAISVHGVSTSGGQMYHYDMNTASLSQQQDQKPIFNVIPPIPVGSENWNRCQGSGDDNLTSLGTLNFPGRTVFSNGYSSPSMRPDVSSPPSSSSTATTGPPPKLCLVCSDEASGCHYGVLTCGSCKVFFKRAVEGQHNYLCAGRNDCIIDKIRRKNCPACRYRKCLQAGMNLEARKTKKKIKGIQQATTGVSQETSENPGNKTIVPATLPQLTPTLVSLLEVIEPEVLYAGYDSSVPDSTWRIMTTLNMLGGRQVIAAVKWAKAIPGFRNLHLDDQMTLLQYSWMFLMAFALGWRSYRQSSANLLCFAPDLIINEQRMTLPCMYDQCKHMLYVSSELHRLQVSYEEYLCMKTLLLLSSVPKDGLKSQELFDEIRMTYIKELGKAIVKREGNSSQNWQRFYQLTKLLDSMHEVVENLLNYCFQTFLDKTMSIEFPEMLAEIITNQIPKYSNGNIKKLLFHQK
Sequence of Cytochrome P450 3A4 (Homo sapiens) (P08684 whole entry, looked up): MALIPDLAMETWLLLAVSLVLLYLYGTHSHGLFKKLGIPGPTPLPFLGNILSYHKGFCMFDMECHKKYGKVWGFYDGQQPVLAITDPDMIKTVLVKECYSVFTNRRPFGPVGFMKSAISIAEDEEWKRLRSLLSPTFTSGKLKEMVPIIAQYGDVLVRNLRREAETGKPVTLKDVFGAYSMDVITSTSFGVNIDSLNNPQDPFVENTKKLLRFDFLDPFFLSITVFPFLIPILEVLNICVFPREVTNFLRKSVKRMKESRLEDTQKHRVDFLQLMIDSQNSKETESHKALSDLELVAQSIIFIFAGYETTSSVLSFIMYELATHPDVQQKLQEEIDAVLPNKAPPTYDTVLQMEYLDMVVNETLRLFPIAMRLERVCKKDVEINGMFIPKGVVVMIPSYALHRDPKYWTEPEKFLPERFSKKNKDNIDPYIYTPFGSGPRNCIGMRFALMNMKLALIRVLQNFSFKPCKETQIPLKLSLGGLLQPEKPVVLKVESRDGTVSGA
Sequence of Lysosomal acid glucosylceramidase (Homo sapiens) (P04062 whole entry, looked up): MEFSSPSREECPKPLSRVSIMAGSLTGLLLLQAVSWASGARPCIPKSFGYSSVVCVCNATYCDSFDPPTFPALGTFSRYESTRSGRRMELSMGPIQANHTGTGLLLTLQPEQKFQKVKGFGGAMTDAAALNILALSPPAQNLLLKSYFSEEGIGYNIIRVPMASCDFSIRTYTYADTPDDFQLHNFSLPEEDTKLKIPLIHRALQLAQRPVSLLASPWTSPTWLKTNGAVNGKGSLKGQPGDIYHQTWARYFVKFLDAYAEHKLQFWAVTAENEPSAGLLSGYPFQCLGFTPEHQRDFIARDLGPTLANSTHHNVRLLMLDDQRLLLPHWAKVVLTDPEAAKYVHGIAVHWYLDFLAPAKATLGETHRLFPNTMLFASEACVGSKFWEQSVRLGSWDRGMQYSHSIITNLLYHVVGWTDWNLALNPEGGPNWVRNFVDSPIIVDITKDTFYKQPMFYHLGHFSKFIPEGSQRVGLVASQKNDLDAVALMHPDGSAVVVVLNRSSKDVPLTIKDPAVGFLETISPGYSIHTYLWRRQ
Sequence of Cytochrome P450 2D6 (Homo sapiens) (P10635 whole entry, looked up): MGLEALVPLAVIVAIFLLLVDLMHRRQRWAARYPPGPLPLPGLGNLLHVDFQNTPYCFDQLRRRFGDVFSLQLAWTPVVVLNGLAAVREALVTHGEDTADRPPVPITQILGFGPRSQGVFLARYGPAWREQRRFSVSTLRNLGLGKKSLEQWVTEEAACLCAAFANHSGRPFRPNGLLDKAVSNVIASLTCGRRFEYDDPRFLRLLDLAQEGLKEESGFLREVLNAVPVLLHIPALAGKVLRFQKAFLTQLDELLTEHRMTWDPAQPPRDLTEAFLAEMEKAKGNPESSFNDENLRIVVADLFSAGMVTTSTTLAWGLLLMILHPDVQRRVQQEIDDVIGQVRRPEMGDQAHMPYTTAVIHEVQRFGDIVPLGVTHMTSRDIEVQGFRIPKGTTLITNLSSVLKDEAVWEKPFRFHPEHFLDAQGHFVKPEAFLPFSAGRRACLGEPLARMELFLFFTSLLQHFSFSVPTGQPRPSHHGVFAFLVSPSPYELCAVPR
Sequence of Cytochrome P450 1A2 (Homo sapiens) (P05177 whole entry, looked up): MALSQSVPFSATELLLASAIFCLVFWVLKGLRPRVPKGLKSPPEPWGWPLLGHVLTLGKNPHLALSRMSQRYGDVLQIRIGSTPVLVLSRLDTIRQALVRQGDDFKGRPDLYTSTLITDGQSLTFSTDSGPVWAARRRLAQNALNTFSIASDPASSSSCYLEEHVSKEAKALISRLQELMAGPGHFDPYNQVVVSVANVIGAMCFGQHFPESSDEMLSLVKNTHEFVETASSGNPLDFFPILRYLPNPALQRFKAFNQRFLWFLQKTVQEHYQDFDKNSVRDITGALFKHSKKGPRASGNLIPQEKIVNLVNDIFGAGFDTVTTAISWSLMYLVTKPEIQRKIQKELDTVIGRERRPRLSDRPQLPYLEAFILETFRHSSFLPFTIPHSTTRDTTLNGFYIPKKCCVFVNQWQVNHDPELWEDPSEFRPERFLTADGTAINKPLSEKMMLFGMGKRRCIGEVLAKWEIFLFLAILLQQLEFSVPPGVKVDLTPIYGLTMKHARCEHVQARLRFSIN

`CS(=O)(=O)N1CCC2(CC1)CN(Cc1cc(C(F)(F)F)cc(C(F)(F)F)c1)C2`: the figures for the Potency in assay [1], in assay [5] and in [8] were > 11.4 µM (inactive), > 46 µM (inactive) and 0.398 µM (active), respectively. Moreover, the activity change, negative = inhibition in [2] was 5.66% (inactive); in [3], -8.2% (inactive); in assay [9], 2.23% (inactive). In assay [4], the activity, negative = inhibition was -3.12% (inactive). In [6], the molecule was called inactive. Moreover, the Potency result in assay [7] and in assay [10] was “inactive” throughout. In addition, the results for the max response in [9] (setting [14]) and in [9] (setting [15]) were -5.23% and 0.681%, respectively.
For `CS(=O)(=O)N1CCC[C@@]2(CCN(Cc3ccccc3)C2)C1`, the figures for the Potency in assay [1] and in assay [5] were > 11.4 µM (inactive) and > 46 µM (inactive), respectively. Further, the activity change, negative = inhibition in assay [2] was 0.761% (inactive); in assay [3], 1.85% (inactive); in assay [9], 2.55% (inactive). Moreover, the activity, negative = inhibition in assay [4] was 23.6% (inactive). Moreover, the molecule was called inactive in [6]. Besides, the figures for the max response in [9] (setting [14]) and in [9] (setting [15]) were 2.42% and 7.6%, respectively. Besides, the Potency result in assay [10] is “inactive”.
Take `O=C(Nc1ccccc1)N1CCCC2(CCN(C(=O)c3ccco3)CC2)C1`: the Potency in assay [1] is > 11.4 µM (inactive); in assay [5] it was > 46 µM (inactive). Further, the activity change, negative = inhibition in assay [2] is -8.89% (inactive); in assay [3], -7.1% (inactive); in assay [9], 4.55% (inactive). For the same molecule, the activity, negative = inhibition in assay [4] was -4.1% (inactive). The outcome in [6] was inactive. Moreover, the Potency entry in assay [7], in assay [11] and in assay [10] was “inactive” throughout. Further, the max response in assay [9] (setting [14]) was 12%; in [9] (setting [15]), 20.3%.
For the molecule `O=C(c1csnn1)N1CCC2(CCCN(Cc3cc(C(F)(F)F)cc(C(F)(F)F)c3)C2)CC1`, the Potency was > 11.4 µM (inactive) in assay [1], 12.6 µM (active) in assay [12] and > 46 µM (inactive) in assay [5]. The activity change, negative = inhibition in [2] was 10.6% (inactive); in assay [9], -5.5% (inactive). The activity, negative = inhibition in assay [4] is 3.73% (inactive). Further, in assay [6], the result was inactive. For the same molecule, the Potency result in [7] and in assay [10] was “inactive” in each case. The max response in [9] (setting [14]) came out at 21.4%; in assay [9] (setting [15]), 17.2%.
As to `Cn1cccc1C(=O)N1CCC2(CC1)CCN(c1ccccc1)CC2`, the Potency is > 11.4 µM (inactive) in assay [1], > 46 µM (inactive) in assay [5] and 15.8 µM (active) in assay [11]. Also, the activity change, negative = inhibition was -11.3% (inactive) in assay [2], 20.8% (inactive) in assay [3] and 5.03% (inactive) in assay [9]. The activity, negative = inhibition in assay [4] is -1.51% (inactive). For the same molecule, the Potency entry in assay [7], in assay [13] and in assay [10] was “inactive” throughout. For the same molecule, the max response in assay [9] (setting [14]) stood at 9.38%; in [9] (setting [15]) it was 16.6%.
For `COc1ccccc1CN1CC[C@@]2(CCCN(C(=O)c3cccc(F)c3)C2)C1`, the results for the Potency in assay [1] and in assay [5] were > 11.4 µM (inactive) and > 46 µM (inactive), respectively. The activity change, negative = inhibition is -14.6% (inactive) in assay [2], -10.9% (inactive) in [3] and 5.1% (inactive) in assay [9]. In addition, the activity, negative = inhibition in assay [4] was 10.2% (inactive). Besides, in assay [6], the result was inactive. For the same molecule, the Potency result in assay [7] and in [10] was “inactive” throughout. For the same molecule, the max response in assay [9] (setting [14]) was 15.7%; in assay [9] (setting [15]) it was 25%.
